The panel holds about 83,000 compounds, 20% with a hit somewhere; the sample as a whole holds those more often.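 Compound tested at a single concentration for 48 hours in 96-well plates; a percent growth value below 10 was scored as active.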 A number with no mark means an inactive call. Activity calls are given as the source filed them.

This test has as its system HS 578T breast. The experiment in a line: NCI-60 one-dose screen, 48 h (100 = growth as untreated, 0 = no growth, -100 = all killed). Conditions: 10 µM. The procedure: Growth inhibition of the HS 578T human tumor cell line is measured as a screen for anti-cancer activity. Cells are grown in 96 well plates and exposed to the test compound for 48 hours. Compounds are tested at a single concentration, which is 10^-5 M for most compounds. The reported endpoint is percent growth (GI% or GIPRCNT), where numbers from 0 - 100% represent growth inhibition, and numbers from -100% - 0 represent cell death. For example, a value of 40 represents 60% growth inhibition. A value of 0 means no net growth occurred over the course of the experiment. A value of -40 indicates 40% of cells at the beginning of the experiment died by the end of the experiment. A value of -100 means all cells are dead at the end of the experiment.
NCI-60 Human Tumor Cell Lines Screen was performed using the standard one-dose NCI protocol, which is described in more detail at https://dtp.cancer.gov/discovery_development/nci-60/default.htm.
Compounds with GIPRCNT values below 10 were considered active. Activity score was based on GIPRCNT using the following formula: […]
Score is 0 for GIPRCNT values of 100 or above, 50 for GIPRCNT values of 0, and 100 for GIPRCNT values of -100.
As to `CC1OC(Oc2c(-c3ccc(O)c(O)c3)oc3cc(O)cc(O)c3c2=O)C(O)C(O)C1O` (stereo not given), the growth was 105%.

`CCCC1(c2ccccc2)NC(=O)NC1=O` (stereo not given): the growth was 113%.

In the case of `COC(=O)c1cccc(Br)c1`, the growth was 117%.

On to `CSC[C@H](NC(=O)COc1cccc2cnccc12)C(=O)NC(Cc1ccccc1)C(O)C(=O)N1CSC[C@H]1C(=O)NC(C)(C)C` (stereo not given in full), for which the growth was 86.8%.

On to `N#CCCc1ccc(O)cc1`, for which the growth is 102%.

Consider `COCCOC(=O)c1ccc(C(C)C)cc1`, for which the growth was 117%.

As for `CC(C)C1CCCCC1O` (stereo not given), the growth was 105%.

Consider `CC(C)NC(=O)OCc1c(COC(=O)NC(C)C)c(-c2ccc(Cl)c(Cl)c2)n2c1SCC2`, for which the growth is 36.3%.

As for `CS(=O)CC1=NC(=N)N=C1CS(C)=O` (stereo not given), the growth was 89.9%.

`O=C(O)c1cccc([N+](=O)[O-])c1O`: the growth was 112%.

Regarding `COC(=O)C(C)Oc1ccc(OC#N)cc1` (stereo not given), the growth was 90.1%.

Regarding `NC(C(=O)O)C(O)c1ccco1` (stereo not given), the growth was 107%.

As for `Cc1ccc(/C=C2\SC(=S)N(c3ccc(F)cc3)C2=O)o1`, the growth was 52.2%.

As for `Cc1c(O)cnc2nn(-c3ccccc3)c(=N)n12`, the growth was 127%.

Consider `O=C(Cc1ccccc1)Cc1ccccc1`, for which the growth is 106%.

For the compound `O=C(O)CCCC(=O)O`, the growth is 110%.

Take `COc1ncnc2c1cnn2C`: the growth is 114%.

With `Cc1cc(/C=C/c2ccc3cc(N(C)C)ccc3[n+]2C)c(C)n1-c1ccccc1`, the growth is -9.95% (active).

In the case of `NCC(=O)CCC(=O)O`, the growth is 108%.

Turning to `Nc1ccc(NC(=O)c2cccc(N)c2)cc1`, the growth is 97.1%.

For the compound `COc1ccc(-c2cc(-c3cc(-c4ccc(OC)cc4)nc(N)n3)nc(N)n2)cc1`, the growth is 96.4%.

With `CC(=O)Nc1ccc(NC(C)=O)c2c1C(=O)c1ccccc1C2=O`, the growth is 102%.

As to `CCOc1ccc2[nH]c(=S)sc2c1`, the growth is 96%.

`COC(=O)c1ccc(NC(=O)CCl)cc1`: the growth was 74.9%.

Take `C=CCNc1nnc(C)s1`: the growth was 101%.

Turning to `C=CC[N+](C)(C)C`, the growth was 95.5%.

Turning to `CN(C)c1nc2c([nH]1)c(=O)n(C)c(=O)n2C`, the growth was 93.2%.

Take `COc1ccc(OC)c(/C=C2\CCc3ccccc3C2=O)c1`: the growth was 45.4%.

In the case of `CCC(C)(C)C1CCC(O)CC1` (stereo not given), the growth was 101%.

For `CCN1C(=O)/C(=C/C=C/N(C)c2ccccc2)SC1=S`, the growth was 58.6%.

`CCOC(=O)CNN`: the growth was 105%.

As to `CC(=O)c1ccc(C)c(N)c1`, the growth is 96.9%.

For `Cc1ccc(Cl)cc1NC(=O)N(C)CCO`, the growth is 236%.

In the case of `CNC(=O)c1ccccc1CC1(O)c2ccccc2Oc2ccccc21`, the growth is 63.5%.

With `CC(=O)OCCC(C)CCC=C(C)C` (stereo not given), the growth is 104%.

As for `CCOC(=O)C(CCC(C)C)C(=O)OCC`, the growth was 115%.

Consider `O=c1cc(-c2ccccc2)[nH]c2c1CCCC2`, for which the growth was 16.3%.

As for `O=C(NCc1ccco1)Nc1c(Cl)cc(Cl)cc1Cl`, the growth was 109%.

As for `c1ccc2c(N3CCCCC3)ncnc2c1`, the growth is 116%.

With `Cc1ccc(S(=O)(=O)O)c(C)c1`, the growth is 93.8%.

The values above are taken from PubChem BioAssay (NCI).
